Results: PubChem BioAssay (NCATS)
Inconclusive results are not listed. The source made the active and inactive calls. Calls come from the whole dose curve; as a rule, active = well fitted cell-killing curve with a large enough effect; inconclusive = small, poorly fitted or top-dose-only effect, or effect the other way; inactive = no such curve, though single readings can be large or run the other way.

Assay: Viability qHTS for spleen associated tyrosine kinase inhibitor (SYKi) drug resistant MV4-11 cells (AID 1963824); note: nearly all actives have a fitted effect of over 35% in size
Settings: SYKi-resistant MV4-11 viability, CellTiter-Glo, 72 h; series mostly up to 45 µM; viability, % of control: at the top concentration
Method in brief: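 CellTiter-Glo luminescence, read 10 min after reagent addition, reports viability after a 72 hr compound exposure. Cells are an MV4-11 line made resistant to SYK inhibition, seeded at 500 per well onto compound-containing plates.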
Potency is the fitted concentration of half-maximal effect.

SMILES	viability, % of control	Potency
C[C@@H]1O[C@@H](O[C@H]2[C@H](OC(=O)[C@]34CCC(C)(C)C[C@H]3C3=CCC5[C@@]6(C)C[C@H](O)[C@H](O[C@@H]7O[C@H](CO)[C@@H](O[C@@H]8O[C@H](CO)[C@@H](O)[C@H](O)[C@H]8O)[C@H](O)[C@H]7O)[C@@](C)(CO)C6[C@H](O)C[C@@]5(C)[C@]3(C)C[C@H]4O)OC[C@H](O)[C@@H]2O)[C@H](O)[C@H](O)[C@H]1O[C@@H]1OC[C@@H](O)[C@H](O[C@@H]2OC[C@](O)(CO)[C@H]2O)[C@H]1O (some centres not stated)	108% [at 9.25 µM] (inactive)	
C=C1CC[C@@H](O)[C@]2(C)CC[C@H]3C(=C)C(=O)O[C@@H]3[C@@H]12		11.6 µM (active)
CC1(C)CCCC2(C)C=C(C(=O)O)C(O)CC12 (configuration not stated)	47.1% (inactive)	
COc1cc2c(cc1OC)-c1[nH]nc(Nc3cccc(F)c3)c1C2		0.0731 µM (active)
NC(=O)c1csc(C2OC(CO)C(O)C2O)n1 (configuration not stated)		8.2 µM (active)
CS(=O)(=O)c1ccc(-c2cn3ccccc3n2)cc1	75.9% (inactive)	
CC(=O)N1c2ccc(-c3ccc(C(=O)O)cc3)cc2C(Nc2ccc(Cl)cc2)CC1C (configuration not stated)		0.0461 µM (active)
CCNC(=O)Nc1ccc(Oc2ncnc(N)c2/C=N/OC)cc1Cl		18.6 µM (active)
CC(=O)O[C@@H]1[C@@H](O)[C@H](O[C@@H]2[C@@H](O)[C@@H](O)[C@H](O[C@H]3[C@H](O[C@H]4[C@H](O[C@H]5CC[C@@]6(C)C(CC[C@]7(C)C6CC=C6[C@@H]8CC(C)(C)CC[C@]8(C(=O)O)CC[C@]67C)[C@]5(C)CO)O[C@H](CO)[C@@H](O)[C@@H]4O)OC[C@@H](O)[C@@H]3O)O[C@H]2C)OC[C@H]1O (some centres not stated)		3.9 µM (active)
C=CC(C)(C)C12CC3C(=O)NC(Cc4cnc[nH]4)C(=O)N3C1Nc1ccccc12 (configuration not stated)	83% (inactive)	
CC(C)(O)C(=O)N1CCN(c2ccc(C(F)(F)F)c(C3=C(c4c[nH]c5ccccc45)C(=O)NC3=O)c2)CC1		0.366 µM (active)
CO[C@@H]1[C@]2(O)C(=O)N3/C=C\C(C)(C)c4[nH]c5ccccc5c4/C=C\3C(=O)N2[C@]23[C@H](CO)C(C)(C)N2c2ccccc2[C@]13O	84.1% [at 17.3 µM] (inactive)	
